The source made the active and inactive calls. How the source made its calls: active means hit-call score of the fitted dose curve at least 0.9, where 1 is the maximum; inactive means score below 0.9.
What was measured:
[1] = read-out: Vascular cell adhesion molecule 1 (VCAM1), VCAM1 (gene 7412); test: BSK_CASM3C_VCAM1: BioMAP Diversity Plus: CASM3C Assay for Vascular cell adhesion molecule 1 (VCAM1) Biomarker Activity (AID 2283055); details: primary human coronary artery smooth muscle cells; actives raise or lower the signal;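 further: VCAM-1 protein level quantified by ELISA on the cells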
[2] = read-out: Collagen III, COL3A1 (gene 1281); test: BSK_hDFCGF_CollagenIII: BioMAP Diversity Plus: hDFCGF Assay for Collagen III Biomarker Activity (AID 2283056); details: primary human foreskin fibroblasts; actives raise or lower the signal
How it was run: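 Human foreskin primary fibroblasts were exposed to test chemicals for 24 h, after which collagen III was quantified by ELISA. Activity was fitted bidirectionally against DMSO as negative control and baseline.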

[3] = read-out: Epidermal growth factor receptor (EGFR), EGFR (gene 1956); test: BSK_hDFCGF_EGFR: BioMAP Diversity Plus: hDFCGF Assay for Epidermal growth factor receptor (EGFR) Biomarker Activity (AID 2283057); details: primary human foreskin fibroblasts; actives raise or lower the signal
How it was run: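 Cell-based multiplexed assay in primary human foreskin fibroblasts. EGFR is read by ELISA 24 h after treatment and compared with DMSO controls.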

[4] = read-out: Interleukin-8 (IL8), CXCL8 (gene 3576); test: BSK_hDFCGF_IL8: BioMAP Diversity Plus: hDFCGF Assay for Interleukin-8 (IL8) Biomarker Activity (AID 2283058); details: primary human foreskin fibroblasts; actives raise or lower the signal
How it was run: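 hDFCGF human dermal fibroblasts; 24 h chemical exposure; IL-8 by ELISA; bidirectional curve fit vs DMSO baseline; gain or loss of signal scored.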

[5] = BSK_hDFCGF_Proliferation: Cell Proliferation Assessment in the BioMAP Diversity Plus: hDFCGF Assay (AID 2283059); details: primary human foreskin fibroblasts;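 further: curves fitted for both rise and fall of signal versus DMSO baseline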
How it was run: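 This proliferation readout used SRB total-protein staining of human foreskin fibroblasts […], normalized to DMSO with bidirectional curve fitting.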

[6] = BSK_hDFCGF_SRB: Viability Assessment in the BioMAP Diversity Plus: hDFCGF Assay (AID 2283061); details: primary human foreskin fibroblasts;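 further: cells exposed to compound for 24 h before the read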
How it was run: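 Human foreskin primary fibroblasts were treated with compound and assessed 24 h after dosing. Total protein was measured by sulforhodamine B staining (0.1% SRB after 10% TCA fixation, 560 nm read) as a cytotoxicity marker, with bidirectional fitting against DMSO baseline.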

[7] = read-out: TIMP metallopeptidase inhibitor 1 (TIMP1), TIMP1 (gene 7076); test: BSK_hDFCGF_TIMP1: BioMAP Diversity Plus: hDFCGF Assay for TIMP metallopeptidase inhibitor 1 (TIMP1) Biomarker Activity (AID 2283062); details: primary human foreskin fibroblasts; actives raise or lower the signal
How it was run: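 Primary human foreskin fibroblasts in the hDFCGF system were dosed with compound for 24 h, then TIMP-1 was measured by ELISA. Activity was fitted bidirectionally relative to DMSO control; parallel SRB staining assessed cytotoxicity.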

[8] = read-out: Monokine induced gamma interferon (MIG), CXCL9 (gene 4283); test: BSK_hDFCGF_MIG: BioMAP Diversity Plus: hDFCGF Assay for Monokine induced gamma interferon (MIG) Biomarker Activity (AID 2283063); details: primary human foreskin fibroblasts; actives raise or lower the signal
How it was run: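 ELISA read-out of MIG from primary human dermal fibroblasts 24 h post-dosing. Gain or loss of signal fitted bidirectionally, DMSO as baseline.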

[9] = read-out: Matrix Metallopeptidase 1 (MMP1), MMP1 (gene 4312); test: BSK_hDFCGF_MMP1: BioMAP Diversity Plus: hDFCGF Assay for Matrix Metallopeptidase 1 (MMP1) Biomarker Activity (AID 2283064); details: primary human foreskin fibroblasts; actives raise or lower the signal
How it was run: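 MMP1 levels quantified by ELISA 24 h after dosing human dermal fibroblast cultures, with parallel SRB total-protein staining for overt cytotoxicity. Data fitted in both directions against DMSO baseline.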

[10] = read-out: Vascular cell adhesion molecule 1 (VCAM1), VCAM1 (gene 7412); test: BSK_hDFCGF_VCAM1: BioMAP Diversity Plus: hDFCGF Assay for Vascular cell adhesion molecule 1 (VCAM1) Biomarker Activity (AID 2283065); details: primary human foreskin fibroblasts; actives raise or lower the signal;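 on AC50: VCAM-1 protein level quantified by ELISA after 24 h chemical exposure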
How it was run: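 Primary human foreskin fibroblasts (hDFCGF system) were dosed with chemical and VCAM-1 was measured by ELISA 24 h later. Bidirectional curve fitting used DMSO as negative control and activity baseline.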

[11] = read-out: Plasminogen activator inhibitor-1 (PAI1), SERPINE1 (gene 5054); test: BSK_hDFCGF_PAI1: BioMAP Diversity Plus: hDFCGF Assay for Plasminogen activator inhibitor-1 (PAI1) Biomarker Activity (AID 2283066); details: primary human foreskin fibroblasts; actives raise or lower the signal
How it was run: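 Human skin fibroblast cultures receive chemical for 24 h before PAI-1 is measured by ELISA; signal changes are fitted bidirectionally against DMSO-treated wells.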

[12] = read-out: Intercellular Adhesion Molecule 1 (ICAM1), ICAM1 (gene 3383); test: BSK_KF3CT_ICAM1: BioMAP Diversity Plus: KF3CT Assay for Intercellular Adhesion Molecule 1 (ICAM1) Biomarker Activity (AID 2283067); details: primary human keratinocytes with fibroblasts; actives raise or lower the signal
How it was run: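 Human keratinocyte plus foreskin fibroblast primary co-culture was exposed to chemical for 24 h. ICAM-1 was then quantified by ELISA, and the data were fit bidirectionally against DMSO as the negative control and baseline.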

[13] = read-out: Interferon-gamma inducible Protein 10 (IP10), CXCL10 (gene 3627); test: BSK_KF3CT_IP10: BioMAP Diversity Plus: KF3CT Assay for Interferon-gamma inducible Protein 10 (IP10) Biomarker Activity (AID 2283068); details: primary human keratinocytes with fibroblasts; actives raise or lower the signal
How it was run: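 Signal is secreted/surface IP-10 by ELISA in a human primary skin co-culture of keratinocytes and foreskin fibroblasts, taken 24 h post-dosing; DMSO served as negative control.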

[14] = BSK_KF3CT_SRB: Viability Assessment in the BioMAP Diversity Plus: KF3CT Assay (AID 2283069); details: primary human keratinocytes with fibroblasts
How it was run: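 Cytotoxicity was gauged by SRB staining (0.1% SRB, 10% TCA fixation, 560 nm) of parallel cultures at 24 h. The cells were primary human skin keratinocytes co-cultured with fibroblasts, and activity was fitted in both directions against DMSO.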

[15] = read-out: Interleukin-1 alpha (IL1a), IL1A (gene 3552); test: BSK_KF3CT_IL1a: BioMAP Diversity Plus: KF3CT Assay for Interleukin-1 alpha (IL1a) Biomarker Activity (AID 2283070); details: primary human keratinocytes with fibroblasts; actives raise or lower the signal
How it was run: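 IL-1a was detected by ELISA 24 h after chemical treatment of a co-culture of human skin keratinocytes and foreskin fibroblasts. Gain or loss of signal was fitted against the DMSO baseline.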

[16] = read-out: TIMP metallopeptidase inhibitor 2 (TIMP2), TIMP2 (gene 7077); test: BSK_KF3CT_TIMP2: BioMAP Diversity Plus: KF3CT Assay for TIMP metallopeptidase inhibitor 2 (TIMP2) Biomarker Activity (AID 2283071); details: primary human keratinocytes with fibroblasts; actives raise or lower the signal
How it was run: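 Measurements come from ELISA detection of TIMP-2 at 24 hours in a dosed human keratinocyte and foreskin fibroblast co-culture. DMSO serves as negative control and baseline.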

[17] = read-out: C-C motif chemokine 2 (Homo sapiens) (UniProt P13500); test: BSK_KF3CT_MCP1: BioMAP Diversity Plus: KF3CT Assay for Monocyte Chemoattractant Protein 1 (MCP1/CCL2) Biomarker Activity (AID 2283073); details: primary human keratinocytes with fibroblasts; actives raise or lower the signal
How it was run: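 Human keratinocyte plus foreskin fibroblast primary co-culture exposed to chemical for 24 h. MCP-1 levels measured by ELISA. Bidirectional curve fitting relative to DMSO negative control as baseline.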

[18] = read-out: Matrix Metallopeptidase 9 (MMP9), MMP9 (gene 4318); test: BSK_KF3CT_MMP9: BioMAP Diversity Plus: KF3CT Assay for Matrix Metallopeptidase 9 (MMP9) Biomarker Activity (AID 2283074); details: primary human keratinocytes with fibroblasts; actives raise or lower the signal;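 on AC50: MMP9 protein level quantified by ELISA in the co-culture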
How it was run: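 MMP-9 quantified by ELISA after 24 h chemical treatment of primary human skin keratinocyte/fibroblast co-cultures; gain or loss fitted against DMSO, with parallel SRB staining (0.1% SRB, 560 nm) for overt cytotoxicity.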

[19] = read-out: Transforming growth factor beta 1 (TGFb1), TGFB1 (gene 7040); test: BSK_KF3CT_TGFb1: BioMAP Diversity Plus: KF3CT Assay for Transforming growth factor beta 1 (TGFb1) Biomarker Activity (AID 2283072); details: primary human keratinocytes with fibroblasts; actives raise or lower the signal
How it was run: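 TGF-b1 ELISA on a 24 h dosed co-culture of human keratinocytes and foreskin fibroblasts; cytotoxicity tracked in parallel cultures by SRB staining.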

CC(C)(COCC1CO1)COCC1CO1 (configuration not stated)
outcome [1]: inactive
outcome [2]: inactive
outcome [3]: inactive
outcome [4]: inactive
AC50 [5]: 20 µM (active)
outcome [6]: inactive
outcome [7]: inactive
outcome [8]: inactive
outcome [9]: inactive
outcome [10]: inactive
outcome [11]: inactive
outcome [12]: inactive
outcome [13]: inactive
outcome [14]: inactive
outcome [15]: inactive
outcome [16]: inactive
outcome [17]: inactive
outcome [18]: inactive

COCC(=O)N(c1c(C)cccc1C)[C@H](C)C(=O)OC
outcome [1]: inactive
outcome [2]: inactive
outcome [3]: inactive
outcome [4]: inactive
outcome [5]: inactive
outcome [6]: inactive
outcome [7]: inactive
outcome [8]: inactive
outcome [9]: inactive
outcome [10]: inactive
outcome [11]: inactive
outcome [12]: inactive
outcome [13]: inactive
outcome [14]: inactive
outcome [15]: inactive
outcome [16]: inactive
outcome [17]: inactive

CCOC(=O)C(SP(=S)(OC)OC)c1ccccc1 (configuration not stated)
AC50 [1]: 20 µM (active)
AC50 [2]: 10.2 µM (active)
outcome [3]: inactive
outcome [4]: inactive
AC50 [5]: 26.4 µM (active)
outcome [6]: inactive
outcome [7]: inactive
outcome [9]: inactive
AC50 [10]: 20 µM (active)
outcome [11]: inactive
outcome [12]: inactive
outcome [13]: inactive
outcome [14]: inactive
outcome [15]: inactive
outcome [16]: inactive
AC50 [19]: 20 µM (active)
outcome [17]: inactive
outcome [18]: inactive

O=[N+]([O-])c1ccc(Nc2ccccc2)cc1
outcome [1]: inactive
outcome [2]: inactive
outcome [3]: inactive
outcome [4]: inactive
outcome [5]: inactive
outcome [6]: inactive
outcome [7]: inactive
outcome [9]: inactive
outcome [10]: inactive
outcome [11]: inactive
outcome [12]: inactive
outcome [13]: inactive
outcome [14]: inactive
outcome [15]: inactive
outcome [16]: inactive
outcome [19]: inactive
outcome [17]: inactive

Cc1cccc(OP(=O)(Oc2cccc(C)c2)Oc2cccc(C)c2)c1
outcome [1]: inactive
outcome [2]: inactive
outcome [3]: inactive
outcome [4]: inactive
outcome [5]: inactive
outcome [6]: inactive
outcome [7]: inactive
outcome [9]: inactive
outcome [10]: inactive
AC50 [11]: 0.0473 µM (active)
outcome [12]: inactive
outcome [13]: inactive
outcome [14]: inactive
outcome [15]: inactive
outcome [16]: inactive
outcome [17]: inactive
AC50 [18]: 20.3 µM (active)
